Source: PubChem BioAssay AID463229 (Broad Institute, 2010)
Hit rate of the full screen: of about 2,300 compounds, about 2,100 (91%) were called active. So high a share suggests a set chosen from earlier hits. A selection follows. Entries with a potency or affinity are not part of this list. Values without a mark were called inactive.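 The calls were made as follows: active = compounds raising the signal whose fitted half-maximal concentration is at or below their top tested dose (cut at about 25 µM in these data); inconclusive = flat fit at 30 to 70% activity, or a poor fit; inactive = the rest.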

assay: cytokine-free beta-cell viability effect – INS-1E rat cells, ATP luminescence, cherry pick, counter-screen for beta-cell apoptosis protection project, dose response (AID 463229); conditions: INS-1E rat beta cells, no cytokines, CellTiter-Glo ATP, 48 h; series mostly up to 26 µM; activity change (ATP luminescence): at the top concentration;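 also: 0% = median of neutral control wells and 100% = median of positive control wells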

| SMILES | activity change (ATP luminescence) |
| --- | --- |
| CCCC(=O)N(CCN(C(=O)CCC)c1ccccc1)c1ccccc1 | -4.4% |
| NC(=O)c1ccccc1OC1CCC1 | -1.51% |
| CN(C)c1ccc(/C=C(\C#N)C(=O)OCC(=O)N(C)C2CCS(=O)(=O)C2)cc1 (configuration not stated) | 0.611% |
| COc1ccc(/C=C/C(=O)c2ccncc2)c2ccccc12 | 0.388% |
| COc1cc(CNCCO)cc(Cl)c1OCc1ccc(Cl)cc1Cl | 138% |
| Cc1ccc(NC(=O)NCC2CCN(Cc3cccc(Cl)c3)CC2)cc1Cl | 137% |
| CCc1ccc(-n2c(C)cc(/C=N/NC(=O)c3ccncc3)c2C)cc1 | -6.46% |
| Cc1cc(C)nc(-n2nc(C)cc2Nc2ccccc2)n1 | 9.72% |
| CC1=CC(C)(C)N(C(=O)CSc2nnc(-c3ccc(C)cc3)o2)c2ccc(C)cc21 | -19.3% |
| CCOC(=O)C(=Cc1ccc(Br)cc1)C(=O)OCC | 7.87% |
| O=[N+]([O-])c1ccc(N2CCN(CCOc3nonc3-c3ccccc3)CC2)c(Cl)c1 | -50.3% |
| Cc1ccccc1OC1C(=O)N(Cc2ccc3c(c2)OCO3)C1c1sccc1C (configuration not stated) | 4.5% [at 12 µM] |
| CC(Sc1nnc2c(n1)[nH]c1ccccc12)C(=O)N(C)C1CCCCC1 (configuration not stated) | -8.47% |
| CCCC1(c2ccccc2)NC(=O)N(CC(=O)Nc2cc(C)ccc2OC)C1=O (configuration not stated) | -8.9% |
| O=[N+]([O-])c1ccc(-n2cnc3ccccc32)c([N+](=O)[O-])c1 | 8% |
| CCS(=O)(=O)c1ncc(Cl)c(C(=O)Nc2ccccc2OC)n1 | -7.94% |
| Cc1ccc(OCc2cc(C(=O)N(C)Cc3cc(C4CC4)n[nH]3)no2)cc1C | 1.19% |
| COCCCNC(=S)N/N=C/c1cccc(OC)c1O | -7.08% |
| O=C(Nc1ccc(F)cc1F)N1CCCN(CCOc2ccccc2)CC1 | -26.2% |
| CC(=O)Nc1ccc(S(=O)(=O)N2c3ccccc3NC(=O)CC2C)c(Cl)c1 (configuration not stated) | -37.2% |
| Cc1cccc(NC(=O)Cn2c(/C=C/c3ccccc3)nc3ccccc32)c1 | 11.3% |

| SMILES | activity change (ATP luminescence) |
| --- | --- |
| O=C(Oc1cccc2cccnc12)c1cccc(N2C(=O)C3C4CCC(C4)C3C2=O)c1 (configuration not stated) | -0.822% |
| O=c1c(Cl)c(Cl)cnn1Cc1ccc(F)cc1 | 33.2% |
| O=C(Cn1ncc(Cl)c(Cl)c1=O)c1ccc2c(c1)OCCO2 | 131% |
| Cc1ccc2ccc3ccc(C)nc3c2n1 | 5.01% |
| CCOCCCNC(=O)c1c[nH]c2cc(OC)ccc2c1=O | -29.9% |
| COc1ccc(C(=O)CSc2n[nH]c(=O)n2Cc2ccco2)cc1 | -29.5% |
| CCOc1ccc(OCC)c(S(=O)(=O)NCCOC23CC4CC(CC(C4)C2)C3)c1 | 149% |
| C=CCN(CC=C)CC(O)Cn1c2ccccc2c2ccccc21 (configuration not stated) | 8.59% |
| O=C(NCc1ccccn1)c1cc(-c2ccc(Cl)cc2)oc1C(F)(F)F | -54% |
| CCN(CC(=O)Nc1ccc(NC(C)=O)cc1)C(=O)CCCOc1ccc(C(C)(C)C)cc1 | 3.97% |
| CC(=O)Oc1ccc(N(C(C)=O)S(=O)(=O)c2cccs2)c2ccccc12 | 6.75% |
| Cc1ccc(O)c(CNc2cccc3cccnc23)c1 | 12.8% |
| Cc1nc(C(F)(F)F)c(C(=O)N/N=C(\N)c2ccccn2)s1 | -4.67% |
| COc1ccc(/C=C/C(=O)NC(=S)Nc2ccccc2C(=O)NC2CCCCC2)cc1 | 36.7% |
| O=C1CSC(c2ccccc2F)N1 (configuration not stated) | -2.44% |
| CC(=O)c1c(C)[nH]c(C(=O)CN2CCN(S(=O)(=O)c3ccccc3)CC2)c1C | 0.844% |
| CCOc1ccc(-n2c(=O)[nH]cc(C(=O)Nc3ccc(OC)c(OC)c3)c2=O)cc1 | -8.71% |
| CCCOc1ccc(C(=O)C(CN2CCOCC2)c2ccccc2)cc1 (configuration not stated) | -20% [at 12 µM] |
| CC(NC(=O)C1CCC(C(=O)NC(C)c2ccccc2)CC1)c1ccccc1 (configuration not stated) | 4.42% |
| CC(=O)c1ccccc1OCCOCCOc1ccccc1C(C)=O | -106% |
| Cc1cc(C)c2c(C)[nH]nc2n1 | -7.33% |

| SMILES | activity change (ATP luminescence) |
| --- | --- |
| O=C(c1ccccc1)C(CCC(CN1CCOCC1)C(=O)c1ccccc1)CN1CCOCC1 (configuration not stated) | -27.4% [at 12 µM] |
| CC(=O)SC1CC(=O)N(c2c(C)cccc2C)C1=O (configuration not stated) | 0.862% |
| COc1ccccc1/C=N\Nc1cc(C)nc(-n2nc(C)cc2C)n1 | 81.3% |
| O=C(Nc1ccc(Nc2ccncc2)cc1)c1ccc(Nc2ccnc3ccc([N+](=O)[O-])cc23)cc1[N+](=O)[O-] | 19.1% |
| O=c1c(Cl)c2oc3ccccc3nc-2c2ccccc12 | 12.3% |
| CCN(CC)c1ccc(N=C2C(=O)Nc3ccccc32)cc1 | -19.5% |
| O=C1CSC(c2cccnc2)N1CC1CC1 (configuration not stated) | -11.9% |
| Cc1ccccc1NC(=S)Nc1cccc2cnccc12 | -4.04% |
| COc1ncnc(OC)c1S(=O)(=O)Nc1ccc(C(F)(F)F)cc1 | -13.2% |
| Cc1ccccc1Cn1ccc(=NCc2ccccc2)cc1 | -10.7% |
| Cc1ccc(S(=O)(=O)N2CCCCC2c2cccnc2)c(C)c1C (configuration not stated) | 2.93% |
| Cc1ccc(Oc2nc(-c3ccccn3)nc3ccccc23)cc1 | -24% |
| Nc1ccc(N2CCCCC2)cc1N1CCCCC1 | 56.7% |
| CC(=O)Oc1c(Cl)cc(N(C(C)=O)S(=O)(=O)c2ccccc2)c2ccccc12 | 133% |
| O=C(COC(=O)Cn1cnc2ccccc2c1=O)Nc1ccc2c(c1)OCO2 | -9.05% |
| CC(C)OCCCNC(=S)N1CCC(C(=O)c2ccc(Cl)cc2)CC1 | -6.47% |
| CC(C)(C)n1[nH]c2c3c(ccc2c1=O)C(=O)c1ccccc1C3=O | -35% |
| CCCCC[n+]1ccn(C2=C([O-])c3ccccc3C(=O)/C2=N\S(=O)(=O)c2ccccc2)c1 | 143% |
| CCCCN(C)CCNC(=O)c1cc2c(-c3ccccc3F)nn(C)c2s1 | -5.06% |
| CC(C(c1cccs1)c1c(N)n(C)c(=O)n(C)c1=O)[N+](=O)[O-] (configuration not stated) | -35.9% |
